From PubChem BioAssay (NCI)
“And” between values parts separate entries of the source, which are not always exact repeats. Equal values may be shown once. This is part of a sample that, as a whole, favours compounds with a hit. Of some 83,000 tested, about 20% had one in any assay.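 Method: cells in 96-well plates; compound added at one concentration; 48 h incubation; percent growth measured; values under 10 scored active.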 The source made the active and inactive calls.

test system: UACC-62 melanoma; assay: NCI-60 one-dose screen, 48 h (100 = growth as untreated, 0 = no growth, -100 = all killed); conditions: 10 µM unless noted

SMILES | growth
N#C/C(=C\c1ccccc1)C(=O)Nc1nnc(-c2ccccc2)o1 | 36.9% [100 µM] (inactive) and -78.4% [100 µM] (active)
CC12CCC3c4cc(Br)c(O)c(Br)c4CCC3C1CCC2O (configuration not stated) | 7.01% [100 µM] (active) and -44.7% [100 µM] (active)
CC12NC(=C(C#N)C#N)C(C#N)=C3NC(N)=C(C#N)C(=C31)Oc1ccccc12 (configuration not stated) | 7.06% [100 µM] (active) and -61.2% [100 µM] (active)
CC(C)=CCC/C(C)=C/CC/C(C)=C/CC/C(C)=C/C=C/C=C(\C)CC/C=C(\C)CC/C=C(\C)CCC=C(C)C | 75.8% [100 µM] (inactive) and 45% [100 µM] (inactive)
Cc1sccc1C(=S)Nc1ccc(Cl)c(/C=N/OC(C)(C)C)c1 | -86.5% [100 µM] (active) and -92.3% [100 µM] (active)
Cc1ccc(NC(=S)C#N)c(C)c1 | 41.9% [100 µM] (inactive) and 1.46% [100 µM] (active)
C/C(Cl)=N/OC(=O)Nc1ccc(S(N)(=O)=O)c(C)c1 | -93.6% [100 µM] (active) and -100% [100 µM] (active)
CC(=O)OC(=C(C#N)C#N)c1nccnc1C(C)=O | 96.4% [20 µM] (inactive) and -99.5% [20 µM] (active)
O=C1C=C(Nc2ccc(S(=O)(=O)Nc3nccs3)cc2)c2ccccc2C1=O | -46.1% [100 µM] (active) and -88.9% [100 µM] (active)
COC(=O)C(=O)C(C(=O)C(=O)Nc1ccccc1C(=O)OC)c1nc2ccc(C(=O)c3ccccc3)cc2[nH]c1=O (configuration not stated) | 54.3% [100 µM] (inactive) and 12.8% [100 µM] (inactive)
Cc1ccnc2[nH]c(-c3ccc(F)cc3)cc(=O)c12 | -5.39% [100 µM] (active) and -36.2% [100 µM] (active)
O=C1NC(=S)NC1C(Cc1ccccc1)c1ccco1 (configuration not stated) | 36.5% [100 µM] (inactive) and 57.6% [100 µM] (inactive)
COc1cc(Nc2ccc3c(c2)CCC3)nc(OC)n1 | 42.1% [100 µM] (inactive) and 2.26% [100 µM] (active)
C=C1C(=O)OC2/C=C(\CO)C(OC(C)=O)CC(O)/C(C)=C/C(OC(=O)C(C)CC)C12 (configuration not stated) | -85.5% [100 µM] (active) and -98.8% [100 µM] (active)
N#Cc1sc2nc(/C=C3/C=CC=CC3=O)c(O)n2c1N | 18.5% [100 µM] (inactive) and 7.16% [100 µM] (active)
CCOC(=O)CCC(NC(=O)c1ccc(OCc2nc3cc(C(F)(F)F)ccc3nc2-c2ccccc2)cc1)C(=O)OCC (configuration not stated) | 49.5% [100 µM] (inactive) and 4.13% [100 µM] (active)
O=C(CCc1ccccc1)On1c(-c2ccccc2)nc2ccccc2c1=S | -68.8% [100 µM] (active) and -83.7% [100 µM] (active)
O=c1c2ncn(C3CCCCO3)c2n(-c2ccccc2)c(=S)n1-c1ccccc1 (configuration not stated) | 18.7% [100 µM] (inactive) and 4.84% [100 µM] (active)
C=C1C(=O)OC2C1CC(O)/C(C)=C\CCC1(C)OC21 (configuration not stated) | 68.9% [100 µM] (inactive) and -86% [100 µM] (active)

SMILES | growth
COc1cc(CC2c3cc(OC)c(OC)cc3CCN2C)c(Oc2cc3c(cc2OC)-c2c(O)c(OC)cc4c2C(C3)N(C)CC4)cc1OC (configuration not stated) | -60.3% [100 µM] (active) and -87.2% [100 µM] (active)
CC(C)=CCC/C(C)=C/CC/C(C)=C/CSc1ccc(Cl)cc1C(=O)O | -72.3% [100 µM] (active) and 10.4% [100 µM] (inactive)
CC#CC#C/C=C1\C=CC2(OC=CC2OC(C)=O)O1 (configuration not stated) | -87% [100 µM] (active) and -100% [100 µM] (active)
O=C1c2c(O)ccc(O)c2C(=O)c2c(NCCNC(=O)C(O)C(O)C(O)C(O)CO)ccc(NCCNC(=O)C(O)C(O)C(O)C(O)CO)c21 (configuration not stated) | -100% [100 µM] (active)
O=C(O)c1cnccc1-c1cc(=O)[nH]n1-c1ccccc1 | 17.3% [100 µM] (inactive) and 7.35% [100 µM] (active)
ClC(Cl)(Cl)C1CCOC1n1nnc2ccccc21 (configuration not stated) | 65.4% [100 µM] (inactive) and 12.8% [100 µM] (inactive)
Oc1ccccc1-c1n[nH]c(-c2ccccc2O)n1 | 45.8% [100 µM] (inactive) and 4.35% [100 µM] (active)
N#Cc1cnn2c1n[n+]([O-])c1ccc(Cl)cc12 | -91.7% [100 µM] (active) and -100% [100 µM] (active)
N#CC12COC3(CCCCC3C1(C#N)C#N)OC2=N (configuration not stated) | -38.9% [100 µM] (active)
CCCCOC(=O)C1CC[C@H]2[C@@H]3CCc4cc(OC(=O)c5cccc6c(=O)c7ccccc7[nH]c56)ccc4[C@H]3CC[C@]12C (some centres not stated) | -100% [50 µM] (active)
CCOC(=O)C1(C#N)C(=O)c2cc[n+](CC[n+]3ccc4c(c3)C(=O)C(C#N)(C(=O)OCC)C4=O)cc2C1=O (configuration not stated) | 66.6% [100 µM] (inactive) and 29.5% [100 µM] (inactive)
CC1(C)CC2(C)OC(=N)C1(C#N)C2(C#N)C#N (configuration not stated) | -92.9% [100 µM] (active)
Cc1cc(-c2nc3ccccc3s2)ccc1N | 46.1% [100 µM] (inactive) and 40.6% [100 µM] (inactive)
CN(C)CCNc1ccc(NCC[N+](C)(C)Cc2ccc([N+](=O)[O-])cc2)c2c1C(=O)c1c(O)ccc(O)c1C2=O | 24.1% [100 µM] (inactive) and 0.198% [100 µM] (active)
CC(=O)OC(C)c1cc2c(s1)C(=O)c1ccsc1C2=O (configuration not stated) | -64.5% [100 µM] (active) and -100% [100 µM] (active)
CCCCOC(=O)C1CN2C(=NC1(C(F)(F)F)C(F)(F)F)Sc1ccccc12 (configuration not stated) | 4.45% [100 µM] (active) and 54.9% [100 µM] (inactive)
CCOC(=O)CCCOc1cc(-c2ccccc2F)nc2cc3c(cc12)OCO3 | 31.5% [100 µM] (inactive) and -31.4% [100 µM] (active)
CCOc1cc2c(cc1O)/C(=N\N)C[C@@H]1[C@@H]2CC[C@]2(C)[C@@H](O)CC[C@@H]12 | 17.1% [100 µM] (inactive) and -96.8% [100 µM] (active)
